Test results published in PubChem BioAssay AID463173 (ICCB-Longwood Screening Facility, Harvard Medical School, 2010).
The campaign covered roughly 52,000 compounds. About 4,300 (8.3%) were called active. The entries come from a sample that favours actives as a whole. Unmarked numbers belong to inactive results. Rule as the data show it: active = survival mostly below about 52% (no sharp cut-off); inactive = mostly above about 56%.

System: DeltatarO mutant
Experiment: growth inhibition of S. aureus wild type versus tarO mutant, primary screen, teichoic acid synthesis inhibitors, RN4220, OD600 (AID 463173)
Conditions: OD600, 18 h, active compounds read low, screened at 18.75 µg/mL (by protocol)

SMILES	survival
CCN(CC)C(=O)CSc1nc(-c2ccc(C)cc2)nc2c1Cc1c(CO)cnc(C)c1O2	39% (active)
CCc1nnc(NC(=O)CSC2=NC(=O)C(NC(C)=O)C(=O)N2)s1 (stereo unspecified)	99%
Cc1ccccc1C(=O)Nc1sc2c(c1C(=O)NCc1ccco1)CCC(C(C)(C)C)C2 (stereo unspecified)	109%
CSc1nc(-c2ccc(Cl)cc2)nn1S(=O)(=O)c1ccc(NC(C)=O)cc1	43% (active)
COc1ccccc1-c1noc(-c2ccc(N3CCOCC3)c([N+](=O)[O-])c2)n1	100%
CC1CCCN(S(=O)(=O)c2ccc(NC(=O)CSc3nc4ccccc4o3)cc2)C1 (stereo unspecified)	58%
Cc1cc(C)c2c(=O)cc(C(=O)Nc3nc4ccc(F)cc4s3)oc2c1	61%
O=C(c1ccccc1)N1CCCCC1CCN1CCCCC1 (stereo unspecified)	70%
Cc1cccc(N2CCN(C(=O)Cn3ncc4c3-c3cc(C)ccc3OC4)CC2C)c1 (stereo unspecified)	47% (active)
CCc1nc2ccc(C(=O)NCc3ccc(N(C)C)cc3)cc2nc1CC	99%
NC(=O)CCn1c2ccccc2c2ccccc21	78%
CCOc1ccc(Nc2nc(C)c(NC(=O)c3ccc(C)cc3)c(Nc3ccc(OCC)cc3)n2)cc1	123%
CCOc1cc(C(=O)Nc2ccc(-c3nc4cc(C)ccc4o3)cc2)cc(OCC)c1OCC	27% (active)
CCOC(=O)c1cnc(N2CCN(c3ccc(OC)cc3)CC2)c2ccccc12	97%
COc1ccccc1N1CCN(C(=O)c2c(C)oc3ncn(CC(C)C)c(=O)c23)CC1	76%
Cc1nc2c(C(=O)NCCc3ccc(Cl)cc3)c[nH]n2c(=O)c1Cc1ccc(Cl)cc1	-14% (active)
Cc1cc(C)c(NC(=O)CN2C(=O)c3cccnc3Sc3ccccc32)c(C)c1	83%
COc1cccc(C(=O)Nc2cc(C)on2)c1	89%
CCn1nc(C)c(CCN(C)C(=O)Nc2cc(OC)c(OC)c(OC)c2)c1C	89%
COc1ccc(NC(=O)CN(c2cc(C)cc(C)c2)S(=O)(=O)c2c(C)noc2C)cc1Cl	91%
CC1=C(C(=O)NCc2ccccc2C)C2(CCCCCC2)OC1=O	78%
CCOc1ccc(C(=O)Nc2onc3c2CCCC3)cc1	72%
CCCOc1ccc(C(=O)N(Cc2ccc(N(C)C)cc2)CC2CCCO2)cc1 (stereo unspecified)	64%
COc1cccc(CNC(=O)CCn2c(=O)c3cccn3c3ccc(F)cc32)c1OC	59%

SMILES	survival
O=C(NCc1ccco1)c1ccc2c(c1)N(Cc1cccc(Cl)c1)C(=O)c1ccccc1S2=O (stereo unspecified)	63%
Cc1ccc(S(=O)Cc2ccc(C(=O)NCc3ccc(OC(C)C)cc3)o2)cc1 (stereo unspecified)	51%
CN(C)c1ccc(CNC(=O)CCCN2C(=O)CCn3nc(-c4cccn4C)cc32)cc1	73%
Cc1ccc2cccc(NC(=O)C(C)Oc3ccc(C)c(C)c3)c2n1 (stereo unspecified)	56%
COc1ccc(C)cc1NC(=O)c1ccc2c(=O)n3c(nc2c1)CCCCC3	65%
O=C(CSc1nc2ccccc2nc1Cc1ccc(Cl)cc1)Nc1ccc2c(c1)OCO2	71%
CCCc1cc(=O)oc2cc(C)c3c(C(C)(C)C)coc3c12	88%
CCOCCCNC(=O)C(c1ccc(OC)cc1)N(Cc1ccc2c(c1)OCO2)C(=O)c1ccccc1O (stereo unspecified)	62%
O=C(NCc1cccc(Cl)c1)c1c2c(nc3ccccc13)C(=O)N(C1CCCCC1)C2	144%
CCc1nc2ccccc2n2c(-c3ccccc3)c3c(=O)n(C)c(=O)n(C)c3c12	75%
CCCc1c(C)c2ccc(O)c(CN3CCN(c4ccc(F)cc4)CC3)c2oc1=O	52%
COc1ccc(Cn2nnnc2C(c2ccccc2)N2CCC(C)CC2)cc1 (stereo unspecified)	68%
CCC(=O)Nc1sc2c(c1C(=O)Nc1ccc(OC)cc1)CCC(C(C)(C)C)C2 (stereo unspecified)	13% (active)
C=CCNC(=O)CSc1nc2cc(C)cc(C)c2cc1C#N	58%
CCOC(=O)c1ccc2c(c1)N(Cc1ccc(F)cc1Cl)C(=O)c1ccccc1S2(=O)=O	90%
Cc1cc(C)cc(C(=O)N(Cc2nc(-c3ccc(Cl)cc3)no2)C(C)C)c1	14% (active)
CC1=C(C)C(=O)N(c2ccccn2)C1=O	93%
Cn1nc(C(=O)Nc2ccc(F)c(Cl)c2)c2c1-c1ccccc1S(=O)(=O)C2	90%
CCOC(=O)c1cc(OC(=O)c2ccc(C)cc2)n(-c2ccccc2)n1	137%
COc1ccc(Nc2c(-c3ccc(C)o3)nc3ccc(Cl)cn23)cc1	65%
COc1ccc(-n2nnc(C(=O)Nc3ccccc3F)c2N)cc1	68%
Cc1ccc(C)c(N2CCN(C(=O)CN3C(=O)COc4ccc(S(=O)(=O)N5CCCC5)cc43)CC2)c1	85%
CCOc1ccc(CNC(=O)Cn2c(=O)c3cccn3c3ccccc32)cc1	60%
O=S(=O)(c1ccc2oc(-c3cccnc3)nc2c1)c1ccc2oc(-c3cccnc3)nc2c1	64%

SMILES	survival
Cc1cc(C)nc(-n2nc(C)c3c2N(Cc2ccccc2C)C(=O)CC3c2ccc(Cl)cc2)n1 (stereo unspecified)	72%
COc1ccc2cc3cc(C(=O)N4CCN(c5cccc(C(F)(F)F)c5)CC4)sc3nc2c1	119%
CCOC(=O)C1CCN(C(=O)C2CCN(C3=NS(=O)(=O)C(c4ccc(C)cc4)=C3CC)CC2)CC1	115%
COc1ccc(C(=O)Nc2nc3c(s2)Cc2c(Br)ccc(OC)c2-3)cc1OC	36% (active)
CN(C)c1ccc(CNC(=O)C2COc3ccccc3C2)cc1 (stereo unspecified)	32% (active)
CN(C)CCNC(=O)CCCn1c(=O)c2cccn2c2ccccc21	64%
COc1ccc(/C=C(\NC(=O)c2ccccc2)C(N)=O)cc1	79%
O=C(NCc1ccccc1Cl)c1ccc(CSCc2ccccc2Cl)o1	93%
CCN(CC)CCCNC(=O)CSc1nc2nc(C)c(Cc3ccccc3C)c(C)n2n1	75%
CC(C)CCOc1ccc(Oc2nc(N(C)C)nc(N(C)C)n2)nn1	62%
Cc1ccc(Cl)cc1N1CCN(c2nc3ccc(C(=O)c4ccccc4)cc3n3cnnc23)CC1	-4% (active)
Cc1ccc(Cn2c(CNC(=O)CCc3ccccc3)nc3cccnc32)cc1	97%
CCn1c(SCC(=O)c2ccc(C)cc2)nnc1C1CC1	66%
CCc1ccc(NCc2cc3ccc(OC)cc3n(CC(=O)Nc3ccccc3OC)c2=O)cc1	79%
CCN(CC)C(=O)c1ccccc1C	48% (active)
Cn1nnnc1SCCCNCc1ccccc1OCc1ccccc1F	72%
COc1ccc(C(=O)N/N=C2/SCC(=O)N2C)c(OC)c1	69%
NC(=O)c1ccccc1NS(=O)(=O)c1ccccc1	97%
Cc1ccc(Cn2c(SCC(=O)C(C)(C)C)nc3ccsc3c2=O)cc1	77%
CCn1c(C)c(C)c2cc(C(=O)NCc3ccc(OC)cc3OC)ccc21	70%
COc1ccc(CC(=O)N2CC(=O)Nc3ccc(F)cc3C2c2ccccc2)cc1 (stereo unspecified)	79%
CCNC(=O)c1ccc(-n2c(-c3ccccc3)cc3c2CCCCC3)cc1	43% (active)
Cc1ccc(C(C(=O)NC2CCCCC2)N(C(=O)C2COc3ccccc3O2)c2ccc3c(c2)OCO3)o1 (stereo unspecified)	77%
Cc1ccc(CNC(=O)CCC(=O)N2CC3CCCN3c3ccccc32)cc1 (stereo unspecified)	83%

SMILES	survival
Cc1nc(-c2ccc(C)c(N3CCN(C(=O)Nc4ccc(Br)cc4)CC3)c2)no1	17% (active)
COc1cccc(C(=O)N(Cc2cccnc2)c2nc3c(OC)ccc(C)c3s2)c1OC	73%
Cc1ccc(CCNC(=O)c2oc(=O)c3ccccc3c2-c2ccc(C)cc2)cc1	28% (active)
O=C(CSc1nc2ccccc2n1Cc1ccccc1)NCc1ccccc1	95%
O=C(CSc1nc2ncccc2o1)Nc1cccc(C(F)(F)F)c1	-1% (active)
Cc1cc(C)c2c(=O)c3c(oc2c1)C(=O)N(Cc1ccco1)C3c1ccc(F)cc1 (stereo unspecified)	53%
CCc1ccccc1NC(=O)c1cc(S(=O)(=O)NCCc2ccc(OC)c(OC)c2)ccc1F	8% (active)
Cc1cccc(-c2nc3c4ccccc4n(Cc4cccc(Cl)c4)c(=O)n3n2)c1	97%
CCOc1ccc(CCNC(=O)CCn2c(=O)c3cccn3c3ccc(F)cc32)cc1	50%
Cc1cccc(NC(=O)c2c(N)sc3c2CCC(C)C3)c1 (stereo unspecified)	59%
COCCCNC(=O)N1[C@H](c2cccs2)[C@@H](C)C(=O)[C@@H](C)[C@@H]1c1cccs1	47%
COc1cc(C(=O)n2nc(-c3ccco3)nc2NCc2ccc(Cl)cc2)cc(OC)c1OC	82%
CC(C)COc1ccc(C(=O)Nc2cccc(-c3nc4ccccc4[nH]3)c2)cc1	43% (active)
CN1CCN(C(=O)C2CCCCC2C(=O)O)CC1 (stereo unspecified)	78%
COC(=O)c1c(SC)nc2ccccc2c1OCc1ccc(C)cc1C	46% (active)
COc1ccc(OC)c(NC(=O)c2cc3c(n(-c4ccc(Cl)cc4)c2=O)CC(C)(C)CC3=O)c1	69%
COc1ccc(OC)c(CNC(=O)c2cnc(N(C)C)nc2)c1	71%
COc1cc(CN(C(=O)COc2ccccc2Cl)c2ccccn2)cc(OC)c1OC	72%
CC(=O)N1CCc2cc(S(=O)(=O)NC(CC(C)C)C(=O)NCCc3ccccc3)ccc21 (stereo unspecified)	78%
O=C(CC1C(=O)N(c2ccccc2)C(=O)N1CCC1=CCCCC1)Nc1ccc(F)cc1 (stereo unspecified)	48%
Cc1ccc(C(=O)CSc2nnnn2C2CCCC2)cc1C	67%
CCc1cc2c(cc3c(=O)n(CC(=O)NC4CCC(C)CC4)nc(CC)n32)s1 (stereo unspecified)	115%
Cc1ccc(N2C(=O)c3n[nH]c(C)c3C2c2ccccc2Cl)cc1 (stereo unspecified)	120%
COc1ccc(CCNC(=O)c2ccc3c(c2)CCN3S(=O)(=O)c2ccccc2)cc1OC	88%
